# Source: PubChem BioAssay (NCATS)
# Results filed as inconclusive are left out. Unmarked numbers belong to inactive results. The source made the active and inactive calls. Calls come from the whole dose curve; as a rule, active = well fitted inhibition curve with a large enough effect; inconclusive = small, poorly fitted or top-dose-only effect; inactive = flat fitted curve, though single readings scatter.
# Molecular target: Aldehyde dehydrogenase, mitochondrial (Homo sapiens) (UniProt P05091)
# Experiment: qHTS for Inhibitors of the Aldehyde Dehydrogenase Family (ALDH2) Primary screen (AID 2061308); note: nearly all actives have a fitted effect of over 55% in size;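 for activity change, negative = inhibition: plate controls were vehicle for no effect and reference inhibitor for full effect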
# Conditions: ALDH2 enzyme inhibition qHTS, 1536-well; series mostly up to 56 µM; activity change, negative = inhibition: at the top concentration
# Potency is the fitted concentration of half-maximal effect.
SMILES,"activity change, negative = inhibition [%]",Potency
CN(C)c1ccc(C(=O)NCC(=O)OC(C(=O)Nc2cc(C(F)(F)F)ccc2Cl)c2ccccc2)cc1 (stereo not given),-12.9,–
CN(C)[C@H]1CCN(c2cccc(Nc3nn4c(=O)c5ccccc5nc4s3)c2)C1,–,inactive
C=C1[C@@H](OC(C)=O)CC[C@@]2(C)[C@@H](OC(C)=O)[C@H](OC(C)=O)C3=C(C)C[C@H](OC(=O)C(C)CC)[C@@H]([C@@H](OC(C)=O)[C@H]12)C3(C)C (stereo not given in full),–,2.51 µM (active)
COc1ccc(-c2nc3ccccc3c(=O)n2Cc2ccco2)cc1COc1ccc(NC(C)=O)cc1,-19.2,–
O=C1Nc2ccccc2/C1=C/c1cccc(C(=O)O)c1,14.9,–
Cc1cc(-c2nnc3n2CCCCC3)c(C)n1-c1cccc2ccccc12,-19.1,–
O=c1[nH]c(CN2CCOCC2)nc2sc3c(c12)CCCC3,0.379,–
CN(C)CCCNc1ccc(NC(=O)c2cccs2)cn1,-16.5,–
Nc1ccccc1OC1=NS(=O)(=O)c2ccccc21,–,2.51 µM (active)
Nc1ccc(Nc2cc(O)c3ncccc3c2)cc1,-24.4,–
O=C(OCC#CCSc1nnc(-c2cccc3ccccc23)o1)c1ccncc1,-18.3,–
COc1ccc(C2=Nn3c(nnc3-c3ccccc3OC)SC2)cc1,5.08,–
Nc1nccc(-c2c(-c3ccc(F)cc3)ncn2C2CCCCC2)n1,-29.8,–
c1nc(NCC2CC2)c2cc(-c3ccc4c(c3)OCO4)ccc2n1,-15.6,–
O=C([C@@H]1CCCN(c2ccc3[nH]c(C4(n5cc(Cl)cn5)CC4)nc3n2)C1)N1CCCC1,-22.4,–
Cc1ccc(CN(C)c2ccc(N3CCN(C)CC3)cc2)cc1,–,10 µM (active)
NC(=O)C1CCN(c2nc(-c3cc4ccccc4o3)cs2)CC1,13.5,–
Cc1ccc(OCCn2c3c(c4ccccc42)CN(C(=O)C2CCCCC2)CC3)cc1,0.701,–
COc1ccc(C2Oc3ccccc3C(=O)N2Cc2ccccc2)cc1COc1ccc(NC(C)=O)cc1 (stereo not given),-16.1,–
Cc1ccc(CN(C)c2ncnc3ccc(-c4ccc(C#N)n4C)cc23)o1,-14.2,–

SMILES,"activity change, negative = inhibition [%]",Potency
N#Cc1cnc(NS(=O)(=O)c2ccc(NC(=O)Cc3ccc(Cl)c(Cl)c3)cc2)s1,7.91,–
NC(=O)C1CCN(c2nccc(-c3ccc4c(c3)OCCCO4)n2)CC1,-11.6,–
CCCCN1C(=O)c2ccccc2NC1c1ccc(OC)c(COc2ccc(NC(C)=O)cc2)c1 (stereo not given),0.582,–
N#Cc1cccnc1SC1=NS(=O)(=O)c2ccccc21,–,3.16 µM (active)
Cc1ccc2nc3sc(C(=O)N4CCCCC4)cc3cc2c1,-6.89,–
COc1ccc(C2Nc3ccccc3C(=O)N2Cc2ccc(-c3ccccc3)cc2)cc1COc1ccc(NC(C)=O)cc1 (stereo not given),-3.41,–
CCOc1ccc(CCNC(=O)c2cc3c(s2)CCC3)cc1OCC,12,–
CN1C(=O)Cc2cc([S+](=O)([O-])N3CCN([S+](=O)([O-])c4c(F)cccc4F)CC3)ccc21,-6.94,–
Cc1ccc(-c2cnn(CC(=O)NCCc3ccccc3)c(=O)c2)cc1,0,–
Cc1ccc(NC(=O)CN2C(=O)N/C(=C\c3cccn3-c3ccc(C(=O)O)cc3)C2=O)cc1,–,inactive
N#Cc1c(-c2ccc(Br)cc2)no[n+]1[O-],–,7.94 µM (active)
O=C(Nc1nc(-c2ccccc2)cs1)c1ccncc1NS(=O)(=O)c1ccc(Cl)cc1,-18.4,–
Cc1ccc(N[S+](=O)([O-])c2cc3c(cc2Cl)NC(=O)CO3)cc1Br,-22.3,–
Cc1ccc(S(=O)(=O)Nc2cc(C(F)(F)F)ccc2C(=O)Nc2nc(-c3ccccc3)cs2)cc1,–,inactive
C/C(=C\c1cccc(C(F)(F)F)c1)C1Nc2cccc3cccc(c23)N1,-7.94,–
Cc1csc(CN(C)c2ncnc3ccc(-c4ccc5c(c4)OCO5)cc23)n1,5.37,–
CC(=O)Nc1sc2c(c1-c1nc3ccccc3s1)CN(C(C)C)C2,–,inactive
CC(C)(Nc1nc(-c2ccccc2C(F)(F)F)nc2ccccc12)c1ccc(-c2cccc(C(F)(F)F)c2)cc1,-5.01,–
CNC(=O)C1CCN(c2nc(-c3ccc(Br)cc3)cs2)CC1,-3.29,–
c1csc(CNc2ccc(N3CCOCC3)cc2)c1,-19.3,–
